From PubChem BioAssay
Inconclusive results are not listed. Activity calls are given as the source filed them. The limit is not given here; nearly all actives have AC50 up to about 26 µM.

experiment: JHH-DIPG-1 glioma cell viability, MIPE5.0 library, CellTiter-Glo luminescence, qHTS (AID 1347067); conditions: JHH-DIPG-1 glioma viability, CellTiter-Glo ATP luminescence;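 also: cells exposed to compound for 48 hours before readout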

| SMILES | AC50 | outcome |
| --- | --- | --- |
| O=C(NOCCO)c1cc(CN2OCCCC2=O)c(F)c(F)c1Nc1ccc(I)cc1F | 0.148 µM (active) |  |
| CC(C)NC(=O)C1CCC(n2c(NC(=O)c3ccc(F)cc3)nc3ccc(CN4CCC(C(C)(C)O)CC4)cc32)CC1 (centres undefined) |  | inactive |
| COc1cccc2c1c(O)c(C(=O)N(C)c1ccc(C(F)(F)F)cc1)c(=O)n2C |  | inactive |
| COCCNCc1ccc(-c2cc3nccc(Oc4ccc(NC(=O)C5(C(=O)Nc6ccc(F)cc6)CC5)cc4F)c3s2)nc1 | 8.33 µM (active) |  |
| CC1Oc2cc(cnc2N)-c2c(nn(C)c2C#N)CN(C)C(=O)c2ccc(F)cc21 (centres undefined) |  | inactive |
| CCc1cc(C(N)=O)ccc1-n1nc(C(C)C)c2c(-n3cnc(-c4cnn(C)c4)c3)ccnc21 | 3.32 µM (active) |  |
| NS(=O)(=O)Oc1ccc2c3c(c(=O)oc2c1)CCCCC3 |  | inactive |
| CC1=C(c2ccc(O)cc2)[C@H](c2ccc(OCCN3CCCCC3)cc2)Oc2cc(O)ccc21 |  | inactive |
| NC(=O)c1cccc2c(NC(CN3CCC3)c3ccc(Cl)c(C(F)(F)F)c3)ncnc12 (centres undefined) | 11.8 µM (active) |  |
| CCN1C(=O)N2Cc3cc(OC)cc(OC)c3[C@@H](C)C=C2C12CCN(Cc1cc(C)cc(C)c1)CC2 | 18.6 µM (active) |  |
| CCN1CCN(Cc2ccc(NC(=O)Nc3ccc(Oc4cc(NC)ncn4)cc3)cc2C(F)(F)F)CC1 | 3.72 µM (active) |  |
| CCCCN(CCCC)C(=O)CN1C[C@H](c2ccc3c(c2)OCO3)[C@@H](C(=O)O)[C@@H]1c1ccc(OC)cc1 |  | inactive |
| O=C(/C=C\n1cnc(-c2cc(C(F)(F)F)cc(C(F)(F)F)c2)n1)NNc1ccccn1 | 13.2 µM (active) |  |
| CCN(CC)CCNC(=O)c1c(C)[nH]c(/C=C2/C(=O)Nc3ccc(-c4csc(-c5ccccc5)n4)cc32)c1C | 2.95 µM (active) |  |
| C[C@@H]1CC(=O)Nc2cccc(-c3cnn(C(C)(C)C)c3)c2N1 |  | inactive |
| Cc1c(CN2CCC(Nc3ncnc4sc(CC(F)(F)F)cc34)CC2)ccc2c1cc(C#N)n2Cc1cn[nH]c1 | 18.6 µM (active) |  |
| CC(=O)c1cnc2ccc(-c3cc(Cl)c(O)c(Cl)c3)nc2c1NC1CCC(CN(C)C)CC1 (centres undefined) | 0.303 µM (active) |  |
| O=c1sn(-c2cccc3ccccc23)c(=O)n1Cc1ccccc1 | 3.72 µM (active) |  |
| Nc1ccc(/C=C/C(=O)NCc2cc3cc(-c4ccc(C(=O)N5CCC(F)(F)CC5)cc4)cc(-c4ccc(F)cc4)c3o2)cn1 | 0.525 µM (active) |  |
| Cc1cn(CCN2CCN(c3ccccc3-c3cc(C#N)cc(C(=O)NCCCN4CCCC4)c3)CC2)c2ccccc12 | 8.33 µM (active) |  |

| SMILES | AC50 | outcome |
| --- | --- | --- |
| CN(C)C1CCN(C(=O)c2ccc(NC(=O)Nc3ccc(-c4nc(N5CCOCC5)nc(N5CCOCC5)n4)cc3)cc2)CC1 | 0.417 µM (active) |  |
| CCOC(=N)c1nc2ccc3ncnc(Nc4cc(F)c(F)cc4Cl)c3c2s1 | 14.8 µM (active) |  |
| O=C(NOCCO)c1ccc2cncn2c1Nc1ccc(I)cc1F | 0.105 µM (active) |  |
| Cn1nccc1Nc1nccc(-c2ccn([C@H](CO)c3ccc(Cl)c(F)c3)c(=O)c2)n1 | 1.48 µM (active) |  |
| CCc1cc2c(c(OCC(F)(F)F)c(C(=O)NC3CCN(C(=O)CO)CC3)n2C)c(=O)n1CC(=O)c1ccccc1 |  | inactive |
| O=C(NCc1ccc(S(=O)(=O)c2cccc(C(F)(F)F)c2)cc1)c1cnc2[nH]ncc2c1 | 0.0148 µM (active) |  |
| C=C1C(=O)O[C@@H]2[C@H]3C(C)=CC[C@@]34O[C@@]4(C)CC[C@@H]12 | 8.33 µM (active) |  |
| COc1cc(C(=O)O)ccc1NC(=O)[C@@H]1N[C@@H](CC(C)(C)C)[C@](C#N)(c2ccc(Cl)cc2F)[C@H]1c1cccc(Cl)c1F | 11.8 µM (active) |  |
| CN1C/C=C/CCOc2cccc(c2)-c2ccnc(n2)Nc2cccc(c2)C1 | 0.166 µM (active) |  |
| Nc1nc2cc(-c3ccc4ncc(C(=O)N5CCOCC5)n4c3)ccc2o1 | 10.5 µM (active) |  |
| CNS(=O)(=O)Nc1nccc(Cc2c(C)c3ccc(Oc4ncccn4)cc3oc2=O)c1F | 1.05 µM (active) |  |
| COc1ccc(-c2cc(C(O)C3CCCCN3)c3ccccc3n2)cc1 (centres undefined) | 7.42 µM (active) |  |
| Cc1ccc(NC(=O)c2ccc3c(c2)OCCO3)cc1NC(=O)c1ccc2nc(OCCN3CCCC3)ccc2c1 | 0.204 µM (active) |  |
| O=C(CCCc1ccc2cccnc2n1)NCc1cc(-c2ccc(F)c(C(F)(F)F)c2)no1 |  | inactive |
| Cc1ccc(S(=O)(=O)Nc2cc(-c3ccc(C#N)s3)ccc2C)cc1 | 0.059 µM (active) |  |
| Nc1nc(N)c2nc(-c3cccc(Cl)c3)c(N)nc2n1 | 16.6 µM (active) |  |
| O=c1cc(N2CCOCC2)oc2c(-c3ccc4c(c3)OCCO4)csc12 | 7.42 µM (active) |  |
| COc1cc(OC)c(/C=C/S(=O)(=O)Cc2ccc(OC)c(OP(=O)(O)O)c2)c(OC)c1 | 0.059 µM (active) |  |
| Cc1cc(C(=O)Nc2cc(Nc3ccc4c(/C=C/c5ccccn5)n[nH]c4c3)ccc2F)n(C)n1 | 16.6 µM (active) |  |
